Assay results reported in PubChem BioAssay (Tox21).
Inconclusive results are not listed. Activity calls are given as the source filed them. Unless noted, calls come from the whole dose curve.

Experiments:
[1] = qHTS assay to identify small molecule agonists of the peroxisome proliferator-activated receptor delta (PPARd) signaling pathway - cell viability counter screen (AID 743211; active = well fitted curve in the direction sought with a large enough effect in the repeat runs; an effect the other way counts as inactive or inconclusive; note: % is set by controls: 0 for no effect and ±100 for the full control effect; nearly all actives have a fitted effect of over 55% in size)
Summary of the method: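 qHTS cell viability: PPARd-bla HEK293H; 17 h cpd, 37C; CellTiter-Glo, luminescence at 30 min RT.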

[2] = target: Peroxisome proliferator-activated receptor delta (Homo sapiens) (UniProt Q03181); experiment: qHTS assay to identify small molecule agonists of the peroxisome proliferator-activated receptor delta (PPARd) signaling pathway (AID 743212); note: % is set by controls: 0 for no effect and ±100 for the full control effect
Summary of the method: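 Quantitative high-throughput agonist screen in a HEK293H beta-lactamase reporter line under UAS control. Compounds in DMSO, at 37 C. Fluorescence read after 2 h with FRET substrate at room temperature.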

[3] = qHTS assay to identify small molecule antagonists of the peroxisome proliferator-activated receptor delta (PPARd) signaling pathway - cell viability counter screen (AID 743213; active = well fitted curve in the direction sought with a large enough effect in the repeat runs; an effect the other way counts as inactive or inconclusive; note: % is set by controls: 0 for no effect and ±100 for the full control effect; nearly all actives have a fitted effect of over 50% in size)
Summary of the method: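 Cytotoxicity counter screen: CellTiter-Glo luminescence read 30 min after addition, in the same wells as the reporter assay. There, PPARd UAS-bla HEK293H cells (3000/well) were treated 17 h at 37 C with compound and 300 nM L165041.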

[4] = target: Bile acid receptor (Homo sapiens) (UniProt Q96RI1); experiment: qHTS assay to identify small molecule antagonists of the farnesoid-X-receptor (FXR) signaling pathway (AID 743217; active = well fitted inhibition curve with a large enough effect in the signal ratio in the repeat runs, not every such curve was filed as active; the % refers to the signal ratio; note: % is set by controls: 0 for no effect and ±100 for the full control effect)
Summary of the method: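 HEK 293T FXR-UAS-bla, 5000 cells/well; compound + CDCA 50 uM final; 16 h, 37 °C; B/G FRET substrate 2 h RT; fluorescence.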

[5] = qHTS assay to identify small molecule agonists of the farnesoid-X-receptor (FXR) signaling pathway - cell viability counter screen (AID 743218; active = well fitted curve in the direction sought with a large enough effect in the repeat runs; an effect the other way counts as inactive or inconclusive; note: % is set by controls: 0 for no effect and ±100 for the full control effect; nearly all actives have a fitted effect of over 45% in size)
Summary of the method: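 HEK 293T FXR-bla cells; 5 h pre-incubation, 16 h compound exposure at 37 C; LiveBLAzer substrate 2 h RT, then CellTiter-Glo 30 min RT, luminescence.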

[6] = target: Bile acid receptor (Homo sapiens) (UniProt Q96RI1); experiment: qHTS assay to identify small molecule agonists of the farnesoid-X-receptor (FXR) signaling pathway (AID 743220; active = well fitted activation curve with a large enough effect in the signal ratio in the repeat runs, not every such curve was filed as active; the % refers to the signal ratio; note: % is set by controls: 0 for no effect and ±100 for the full control effect)
Summary of the method: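 Beta-lactamase reporter under UAS control in GeneBLAzer FXR HEK 293T cells (5000/well) measured with LiveBLAzer FRET substrate after 2 h at room temperature. Compound exposure lasted 16 h at 37C.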

[7] = qHTS assay to identify small molecule antagonists of the farnesoid-X-receptor (FXR) signaling pathway - cell viability counter screen (AID 743221; active = well fitted cell-killing curve with a large enough effect in the repeat runs, not every such curve was filed as active; note: % is set by controls: 0 for no effect and ±100 for the full control effect; nearly all actives have a fitted effect of over 50% in size)
Summary of the method: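 After a 5 h settling period, FXR-bla HEK 293T cells receive compound and chenodeoxycholic acid (50 uM final) and incubate 16 h at 37 C; CellTiter-Glo luminescence, read after 30 min at room temperature, reports cell viability.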

[8] = target: Vitamin D3 receptor (Homo sapiens) (UniProt P11473); experiment: qHTS assay to identify small molecule agonists of the vitamin D receptor (VDR) signaling pathway (AID 743222); note: % is set by controls: 0 for no effect and ±100 for the full control effect
Summary of the method: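 VDR-bla cells, 2,000/well; 4 h preincubation 37C; cpd (DMSO) 16 h; LiveBLAzer B/G substrate 2 h RT; fluorescence intensity read.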

[9] = qHTS assay to identify small molecule agonists of the vitamin D receptor (VDR) signaling pathway - cell viability counter screen (AID 743224; active = well fitted curve in the direction sought with a large enough effect in the repeat runs; an effect the other way counts as inactive or inconclusive; note: series mostly up to about 63 µM; % is set by controls: 0 for no effect and ±100 for the full control effect; nearly all actives have a fitted effect of over 50% in size)
Summary of the method: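 Luminescence from CellTiter-Glo, read after 30 min at room temperature, reports viability of VDR-bla cells treated with compounds for 16 h at 37C in the wells used for the beta-lactamase FRET read.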

[10] = qHTS assay to identify small molecule antagonists of the vitamin D receptor (VDR) signaling pathway - cell viability counter screen (AID 743225; active = well fitted curve in the direction sought with a large enough effect in the repeat runs; an effect the other way counts as inactive or inconclusive; note: % is set by controls: 0 for no effect and ±100 for the full control effect; nearly all actives have a fitted effect of over 50% in size)
Summary of the method: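 Parallel cytotoxicity test: VDR-UAS-bla HEK 293T, 3 nM (final) 1-alpha,25-dihydroxyvitamin D3 with test compound, 16 h, 37C. Endpoint is CellTiter-Glo luminescence in the same wells.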

[11] = qHTS assay to identify small molecule agonists of the NFkB signaling pathway - cell viability counter screen (AID 1159515); note: series mostly up to about 61 µM; % is set by controls: 0 for no effect and ±100 for the full control effect; nearly all actives have a fitted effect of over 55% in size
Summary of the method: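 Luminescence from CellTiter-Glo (30 min, room temperature) gives viability, measured in the same wells as the beta-lactamase reporter read. Cells were NFkB-bla ME-180, 2,000 per well, treated 5 hr with compounds.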

[12] = qHTS assay to identify small molecule agonists of the endoplasmic reticulum stress response signaling pathway (AID 1159516; active = well fitted activation curve with a large enough effect in the signal ratio in the repeat runs, not every such curve was filed as active; the % refers to the signal ratio; note: % is set by controls: 0 for no effect and ±100 for the full control effect)
Summary of the method: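 Read-out is beta-lactamase cleavage of a FRET substrate (405 nm excitation; 460 and 530 nm emissions) in ESRE-bla HeLa cells after a 5 hr compound exposure at 37 C. Substrate incubation ran 2 hr at room temperature.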

[13] = qHTS assay to identify small molecule agonists of the endoplasmic reticulum stress response signaling pathway - cell viability counter screen (AID 1159517)
Summary of the method: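 Counter-screen wells were identical to the reporter wells. Cells were plated at 1,500 per well and dosed for 5 hr, then read for luminescence 30 min after CellTiter-Glo addition.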

[14] = qHTS assay to identify small molecule antagonists of the retinoid-related orphan receptor gamma (ROR-gamma) signaling pathway - cell viability counter screen (AID 1159520; active = well fitted curve in the direction sought with a large enough effect in the repeat runs; an effect the other way counts as inactive or inconclusive)
Summary of the method: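 Tet-on ROR gamma CHO cells were given compounds for 2 hr, then doxycycline hyclate at 1 uM final, and incubated 16 hr at 37 C. Viability was measured as ATP content by CellTiter-Glo luminescence.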

[15] = target: Nuclear receptor ROR-gamma (Homo sapiens) (UniProt P51449); experiment: qHTS assay to identify small molecule antagonists of the retinoid-related orphan receptor gamma (ROR-gamma) signaling pathway (AID 1159521; active = well fitted curve in the direction sought with a large enough effect in the repeat runs; an effect the other way counts as inactive or inconclusive; note: nearly all actives have a fitted effect of over 50% in size; note: potency is the fitted concentration of half-maximal effect)
Summary of the method: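 Decreased RORE-driven luciferase luminescence indicates antagonism. Tet-on RORγ CHO cells received compound, then 1 uM final doxycycline 2 h later; signal read after 16 h incubation.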

[16] = qHTS assay to identify small molecule agonists of the AP-1 signaling pathway - cell viability counter screen (AID 1159525); note: nearly all actives have a fitted effect of over 55% in size
Summary of the method: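 AP-1-bla ME-180 cells in Opti-MEM with 0.5% dialyzed FBS, compound exposure 5 h at 37 C in 15-point titration. Viability read in the same wells as ATP content by CellTiter-Glo luminescence, normalised to tetra-n-octylammonium bromide and DMSO controls.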

[17] = qHTS assay to identify small molecule agonists of the AP-1 signaling pathway (AID 1159526); note: % is set by controls: 0 for no effect and ±100 for the full control effect
[18] = target: Retinoic acid receptor RXR-alpha (Homo sapiens) (UniProt P19793); experiment: qHTS assay to identify small molecule agonists of the RXR signaling pathway (AID 1159527); note: % is set by controls: 0 for no effect and ±100 for the full control effect; nearly all actives have a fitted effect of over 35% in size
Summary of the method: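 16 hr incubation of compound-treated RXR-alpha-UAS-bla HEK 293T cells (2% charcoal-stripped FBS, 37 C) preceded a 2 hr room-temperature LiveBLAzer FRET substrate step and blue/green fluorescence measurement.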

[19] = target: Peroxisome proliferator-activated receptor delta (Homo sapiens) (UniProt Q03181); experiment: qHTS assay to identify small molecule antagonists of the peroxisome proliferator-activated receptor delta (PPARd) signaling pathway (AID 743215; active = well fitted inhibition curve with a large enough effect in the signal ratio in the repeat runs, not every such curve was filed as active; the % refers to the signal ratio)
Summary of the method: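 Read-out is beta-lactamase FRET fluorescence, measured 2 h after substrate addition at room temperature. Beforehand, UAS-bla HEK293H cells carrying the PPARd reporter were exposed to compounds with L165041 at 300 nM final for 17 h at 37 C.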

[20] = target: Vitamin D3 receptor (Homo sapiens) (UniProt P11473); experiment: qHTS assay to identify small molecule antagonists of the vitamin D receptor (VDR) signaling pathway (AID 743223; active = well fitted inhibition curve with a large enough effect in the signal ratio in the repeat runs, not every such curve was filed as active; the % refers to the signal ratio; note: % is set by controls: 0 for no effect and ±100 for the full control effect)
Summary of the method: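 Reporter line VDR-bla; stimulus 1alpha,25-(OH)2 vitamin D3, 3 nM final; compound co-addition, 16 h 37C/5% CO2; LiveBLAzer B/G substrate 2 h RT; fluorescence intensity.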

Bile acid receptor (Homo sapiens), sequence (Q96RI1 whole entry, looked up): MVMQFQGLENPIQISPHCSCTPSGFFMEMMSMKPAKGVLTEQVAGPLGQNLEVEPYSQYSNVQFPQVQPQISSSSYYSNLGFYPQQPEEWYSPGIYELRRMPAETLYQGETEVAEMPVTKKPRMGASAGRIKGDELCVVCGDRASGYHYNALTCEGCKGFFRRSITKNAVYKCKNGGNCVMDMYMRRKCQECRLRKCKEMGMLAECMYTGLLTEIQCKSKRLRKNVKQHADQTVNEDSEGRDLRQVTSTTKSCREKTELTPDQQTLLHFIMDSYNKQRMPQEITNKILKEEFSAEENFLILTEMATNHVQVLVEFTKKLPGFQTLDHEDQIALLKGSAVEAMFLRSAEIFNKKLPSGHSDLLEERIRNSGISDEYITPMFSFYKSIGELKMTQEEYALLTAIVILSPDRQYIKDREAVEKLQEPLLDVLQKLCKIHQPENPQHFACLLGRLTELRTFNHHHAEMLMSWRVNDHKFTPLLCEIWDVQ
Retinoic acid receptor RXR-alpha (Homo sapiens), sequence (P19793 whole entry, looked up): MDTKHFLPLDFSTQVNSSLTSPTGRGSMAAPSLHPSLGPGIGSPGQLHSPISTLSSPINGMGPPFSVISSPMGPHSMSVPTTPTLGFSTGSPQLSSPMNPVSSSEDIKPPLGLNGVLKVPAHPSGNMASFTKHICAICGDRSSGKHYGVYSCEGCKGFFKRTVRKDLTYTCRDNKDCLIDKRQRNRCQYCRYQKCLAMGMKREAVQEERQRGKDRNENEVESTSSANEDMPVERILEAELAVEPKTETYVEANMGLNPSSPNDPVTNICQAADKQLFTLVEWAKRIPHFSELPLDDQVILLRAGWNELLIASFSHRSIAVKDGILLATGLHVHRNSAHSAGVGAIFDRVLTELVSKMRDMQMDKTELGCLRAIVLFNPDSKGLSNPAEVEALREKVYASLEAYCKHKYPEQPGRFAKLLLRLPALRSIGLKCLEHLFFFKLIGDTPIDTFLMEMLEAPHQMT
Peroxisome proliferator-activated receptor delta (Homo sapiens), sequence (Q03181 whole entry, looked up): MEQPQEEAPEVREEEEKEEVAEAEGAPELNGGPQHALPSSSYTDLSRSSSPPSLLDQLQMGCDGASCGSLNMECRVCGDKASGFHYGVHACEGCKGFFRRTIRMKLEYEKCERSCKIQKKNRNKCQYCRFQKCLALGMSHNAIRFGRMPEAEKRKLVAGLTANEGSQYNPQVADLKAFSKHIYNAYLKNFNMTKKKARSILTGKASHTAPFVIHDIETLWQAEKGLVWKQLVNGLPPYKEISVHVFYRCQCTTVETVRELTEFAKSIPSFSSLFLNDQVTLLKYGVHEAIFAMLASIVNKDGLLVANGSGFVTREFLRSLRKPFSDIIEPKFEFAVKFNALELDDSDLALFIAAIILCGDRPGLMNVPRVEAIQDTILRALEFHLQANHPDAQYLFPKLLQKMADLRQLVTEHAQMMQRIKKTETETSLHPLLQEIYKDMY
Vitamin D3 receptor (Homo sapiens), sequence (P11473 whole entry, looked up): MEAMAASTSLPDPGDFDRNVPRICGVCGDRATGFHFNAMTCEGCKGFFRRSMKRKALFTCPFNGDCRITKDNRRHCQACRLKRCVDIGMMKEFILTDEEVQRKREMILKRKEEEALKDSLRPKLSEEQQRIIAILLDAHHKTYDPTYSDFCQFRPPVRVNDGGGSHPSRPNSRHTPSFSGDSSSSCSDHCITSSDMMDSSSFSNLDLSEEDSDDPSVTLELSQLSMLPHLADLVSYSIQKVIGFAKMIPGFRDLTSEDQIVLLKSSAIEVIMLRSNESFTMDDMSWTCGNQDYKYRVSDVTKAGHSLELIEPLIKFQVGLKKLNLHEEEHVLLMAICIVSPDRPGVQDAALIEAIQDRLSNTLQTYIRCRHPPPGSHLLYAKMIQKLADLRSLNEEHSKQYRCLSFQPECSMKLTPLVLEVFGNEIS

CC(CO)(CO)[N+](=O)[O-]
inactive: outcome [1] | outcome [2] | outcome [3] | outcome [4] | outcome [5] | outcome [6] | outcome [7] | outcome [8] | outcome [9] | outcome [10] | outcome [11] | outcome [12] | outcome [13] | outcome [14] | Potency [15] | outcome [16] | outcome [17] | Potency [18]

CCCCCCCCCCCCSC
inactive: outcome [1] | outcome [2] | outcome [3] | outcome [6] | outcome [7] | outcome [9] | outcome [10] | outcome [11] | outcome [12] | outcome [13] | outcome [14] | Potency [15] | outcome [16] | outcome [17] | Potency [18]

Nc1ccncc1N
inactive: outcome [1] | outcome [2] | outcome [19] | outcome [4] | outcome [5] | outcome [6] | outcome [7] | outcome [8] | outcome [20] | outcome [9] | outcome [10] | outcome [11] | outcome [12] | outcome [13] | outcome [14] | Potency [15] | outcome [16] | outcome [17] | Potency [18]

Cc1coc2ccccc2c1=O
inactive: outcome [1] | outcome [2] | outcome [3] | outcome [4] | outcome [5] | outcome [6] | outcome [7] | outcome [8] | outcome [9] | outcome [10] | outcome [11] | outcome [12] | outcome [13] | outcome [14] | Potency [15] | outcome [16] | outcome [17] | Potency [18]

CC(C)(C)OC(=O)c1cccc(N)c1
inactive: outcome [1] | outcome [2] | outcome [3] | outcome [19] | outcome [5] | outcome [8] | outcome [20] | outcome [9] | outcome [10] | outcome [11] | outcome [12] | outcome [13] | outcome [14] | Potency [15] | outcome [16] | outcome [17] | Potency [18]

Nc1ccn([C@@H]2O[C@H](CO)[C@@H](O)C2(F)F)c(=O)n1
inactive: outcome [1] | outcome [2] | outcome [3] | outcome [5] | outcome [6] | outcome [8] | outcome [20] | outcome [9] | outcome [10] | outcome [11] | outcome [12] | outcome [13] | outcome [14] | outcome [16] | outcome [17] | Potency [18]
active: Potency [15] 237 nM

Cc1ncc(COP(=O)(O)O)c(C=O)c1O
inactive: outcome [1] | outcome [2] | outcome [3] | outcome [5] | outcome [7] | outcome [8] | outcome [20] | outcome [9] | outcome [10] | outcome [11] | outcome [12] | outcome [13] | outcome [14] | Potency [15] | outcome [16] | outcome [17] | Potency [18]

CCCCCCCCCCCCCCCCCCO
inactive: outcome [1] | outcome [2] | outcome [3] | outcome [19] | outcome [5] | outcome [8] | outcome [20] | outcome [9] | outcome [10] | outcome [11] | outcome [12] | outcome [13] | outcome [14] | Potency [15] | outcome [16] | outcome [17] | Potency [18]

COc1ccnc(CS(=O)c2nc3cc(OC(F)F)ccc3[nH]2)c1OC (stereo not drawn)
inactive: outcome [1] | outcome [2] | outcome [3] | outcome [19] | outcome [5] | outcome [7] | outcome [9] | outcome [10] | outcome [11] | outcome [12] | outcome [13] | outcome [14] | Potency [15] | outcome [16] | outcome [17] | Potency [18]

O=C(O)Cc1csc(-c2ccc(Cl)cc2)n1
inactive: outcome [1] | outcome [2] | outcome [3] | outcome [7] | outcome [8] | outcome [20] | outcome [9] | outcome [10] | outcome [11] | outcome [12] | outcome [13] | outcome [14] | Potency [15] | outcome [16] | outcome [17] | Potency [18]

CCCCN1C=CN(C)C1
inactive: outcome [1] | outcome [2] | outcome [3] | outcome [19] | outcome [8] | outcome [20] | outcome [10] | outcome [11] | outcome [12] | outcome [13] | activity, negative = cytotoxicity [14] 1.65% [at 19 µM] | activity change, negative = inhibition [15] 11.4% [at 19 µM] | viability change, negative = cytotoxic [16] 3.01% [at 15.8 µM] | activation [17] -8.87% [at 15.8 µM] | activation [18] 3.97% [at 15.8 µM]

CC1=NS(=O)(=O)c2cc(Cl)ccc2N1
inactive: outcome [1] | outcome [2] | outcome [3] | outcome [19] | outcome [5] | outcome [10] | outcome [11] | outcome [12] | outcome [13] | outcome [14] | Potency [15] | outcome [16] | outcome [17] | Potency [18]

CCCOC(=O)CC
inactive: outcome [1] | outcome [2] | outcome [3] | outcome [19] | outcome [7] | outcome [8] | outcome [9] | outcome [10] | outcome [11] | outcome [12] | outcome [13] | outcome [14] | Potency [15] | outcome [16] | outcome [17] | Potency [18]

CO[C@@]1(NC(=O)C(C(=O)O)c2ccc(O)cc2)C(=O)N2C(C(=O)O)=C(CSc3nnnn3C)CO[C@@H]21 (stereo partly drawn)
inactive: outcome [1] | outcome [2] | outcome [3] | outcome [19] | outcome [7] | outcome [8] | outcome [20] | outcome [9] | outcome [10] | outcome [11] | outcome [12] | outcome [13] | outcome [14] | Potency [15] | outcome [16] | outcome [17] | Potency [18]

CCCCOCCOC(=O)CCCCCCCCC(=O)OCCOCCCC
inactive: outcome [1] | outcome [2] | outcome [3] | outcome [19] | outcome [5] | outcome [7] | outcome [9] | outcome [10] | outcome [11] | outcome [12] | outcome [13] | outcome [14] | Potency [15] | outcome [16] | outcome [17] | Potency [18]
